From PubChem BioAssay
Sa helicase inh: blocks Staphylococcus aureus DNA helicase; purified S. aureus helicase, fluorescence unwinding assay; actives 0.05% (n = 120,000); AID 485395; inhibition, % (no concentration beside the values); in the data active means inhibition above about 25%, passing the limit was not always enough;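 further: 0% = mean of negative control wells and 100% = mean of positive control wells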
Sa growth inh: S. aureus growth inhibition. AID 720641. actives 0.53% (n = 170,000). S. aureus RN4220 growth, OD600, 20 h, 42 °C; active compounds read low. relative growth, % (no concentration beside the values);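 active means relative growth at most 50% at the other temperature and 20+ points below 30 °C, or under 10% at both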
HCMV NEC inh: disrupts HCMV UL50-UL53 complex binding; actives 0.15% (n = 190,000); HTRF UL50-UL53 interaction, normalized percent inhibition; inhibition, % (concentration not given with the values); in the data active means inhibition above about 27%, passing the limit was not always enough
* = called active by the depositor; x = not tested or not shown; ! = a repeat was not active. This is one part of a sample in which hits are shown more often than they occur.

SMILES | Sa helicase inh | Sa growth inh | HCMV NEC inh
CN(C)CCOc1ccc(C(=C(CCCl)c2ccccc2)c2ccccc2)cc1 | x | x | -3.1
COC(=O)c1ccc(COC(=O)c2ccc(CN3CCCC3=O)cc2)cc1 | -1.0 | 75.6 | -19.9
CCc1ccccc1NC(=O)Nc1ncc(-c2ccccc2)n1C | x | x | 9.0
COc1ccc2[nH]c(C)cc(=S)c2c1 | 12.0 | 82.9 | x
Cc1cccc(Cc2cnc(N3C(=N)SC(C)C3=O)s2)c1 (stereo unspecified) | 0.0 | 2.8* | x
CCc1ccc(NC(=O)CCCn2c(=O)c3cccn3c3ccccc32)cc1 | -6.0 | 104.0 | x
COc1ccccc1-c1c(C)nn2c(N3CCCC3)cc(C)nc12 | 0.0 | 83.1 | x
Cc1ccc(C2=NNC3(S2)C(=O)Nc2ccccc23)cc1 (stereo unspecified) | 9.0 | 73.5 | -68.4
CCOc1ccc(Cn2nnc3c(=O)[nH]c(C4CCN(C(=O)c5ccccc5)CC4)nc32)cc1 | x | -0.3* | -1.0
CCCCN(CC)C(=O)C1CCCN(c2ccc(-c3ccc(C)cc3)nn2)C1 (stereo unspecified) | x | x | -56.7
Cc1ccc2nc(NC(=O)c3ccc(S(=O)(=O)N4CCc5ccccc54)cc3)sc2c1 | x | x | -25.6
CCCc1cc(O)c2c(C)cc(=O)oc2c1 | 5.0 | 5.2* | -15.2
COc1cccc(OC)c1Cn1nnc2c(=O)[nH]c(C3CCN(C(=O)c4ccccc4)CC3)nc21 | x | 10.8 | 11.2
Clc1ccc(N2CCN(c3ccccc3Cl)CC2)nn1 | x | x | -16.9
COc1ccc(C2=Nc3ccccc3N=C(SCC(=O)Nc3ccc4c(c3)OCO4)C2)cc1 | x | x | -23.4
COc1cc2c(cc1OC)C(C)N(c1ncnc3onc(C)c13)CC2 (stereo unspecified) | -12.0 | 104.9 | -13.1
CC1CN=C(c2cccn2Cc2ccc(F)cc2)O1 (stereo unspecified) | 15.0 | 89.3 | -19.9
O=C(c1ccc(N2CCOCC2)nc1)N1CCCC1 | x | 96.5 | 1.7
OCC1OC(Oc2ccccc2)C(O)C(O)C1O (stereo unspecified) | x | 102.5 | -2.1
Cc1oc(-c2cccs2)nc1CS(=O)CC(=O)NC1CCCC1 (stereo unspecified) | -5.0 | 96.4 | -23.8
CC(C)(Oc1ccc(Cl)cc1)C(=O)Nc1nccs1 | -9.0 | 94.7 | -9.1
Cc1ccccc1Cn1nnc2c(=O)[nH]c(C3CCN(C(=O)c4ccccc4)CC3)nc21 | x | 3.5* | -2.5
COc1cc(/C=C2\C(=O)N(c3ccc(Cl)c(C(=O)O)c3)N=C2C)cc(OC)c1OC | x | x | 63.2*
CN(CCOc1ccc(Cl)cc1)Cc1cc2c(cc1O)OCO2 | 1.0 | 75.4 | -24.2
CC(NC(=O)Nc1cccc(C(F)(F)F)c1)c1nc2ccccc2[nH]1 (stereo unspecified) | -6.0 | 0.5* | -12.0
SMILES | Sa helicase inh | Sa growth inh | HCMV NEC inh
CC1=C(C(=O)OC2CCCN(C)C2)C2(O)C(=O)c3ccccc3C2(O)N1 (stereo unspecified) | x | 92.1 | -22.2
CCCCCCNC(=O)n1cc(F)c(=O)[nH]c1=O | x | 1.1* | 4.2
Cc1cc(N2CCCC2)nc(-n2nc(C)cc2C)n1 | 0.0 | 7.7* | -12.1
Cn1c(=O)c(=O)n(C)c2cc3c(cc21)nc(C(F)(F)F)n3Cc1ccccc1 | x | x | 6.1
Cc1ccc(C)n1-c1ccsc1C(=O)O | 35.0 | 46.1* | -20.2
CCn1c(O)c(C2=c3cc(Cl)ccc3=NC2=O)c2ccccc21 | -13.0 | 92.8 | -16.9
Cc1cc(=O)n2[nH]c(CN(C(=O)CC(C)C)c3ccc(F)cc3)nc2n1 | x | x | 4.4
O=C(c1cccc(Cl)c1)N1CCC(c2nc3c(nnn3Cc3ccc(F)cc3F)c(=O)[nH]2)CC1 | x | 0.2* | 5.3
CC[C@H]1OC(=O)[C@H](C)[C@@H](O[C@H]2C[C@@](C)(OC)[C@@H](O)[C@H](C)O2)[C@H](C)[C@@H](O[C@@H]2O[C@H](C)C[C@H](N(C)C)[C@H]2O)[C@](C)(OC)C[C@@H](C)C(=O)[C@H](C)[C@@H](O)[C@]1(C)O | x | -0.8* | -22.7
Cc1ccc2c(c1)-c1c(cnn1CC(=O)NCc1ccccc1)CO2 | x | x | -10.4
Cc1ccc(N(CC(=O)NCCC2=CCCCC2)S(=O)(=O)c2c(C)nn(C)c2C)cc1 | x | x | -6.3
CN(CC1CCCO1)S(=O)(=O)c1ccc(C(=O)Nc2nnc(-c3ccccc3)o2)cc1 (stereo unspecified) | 8.0 | -0.1* | -30.2
c1ccc(Sc2ncnc3sccc23)cc1 | x | 86.3 | -13.1
CC(C)OC1(O)C(=O)c2ccccc2C(=O)C1(O)OC(C)C (stereo unspecified) | 3.0 | 84.3 | 99.2*
CCCCNS(=O)(=O)c1cnn(CC)c1 | 0.0 | 97.9 | -9.9
O=C(CC(SC1CCCCC1)C(=O)O)c1ccc(Br)cc1 (stereo unspecified) | 5.0 | 131.1 | 4.8
COc1ccc(CCNC(=O)C2NC(=O)CC2c2ccccc2)cc1OC (stereo unspecified) | 10.0 | 111.1 | 3.0
Cc1ccc(C(O)CN=Cc2c(O)ccc3ccccc23)cn1 (stereo unspecified) | -21.0 | 102.8 | 61.8*
Cc1cccc(-n2c(Sc3nnnn3-c3ccccc3)nc3ccccc3c2=O)c1C | -4.0 | 103.9 | -15.8
Cc1cc(C)nc(N/N=C/c2c(O)n(C)c(=O)n(C)c2=O)n1 | -21.0 | 72.0 | -16.2
CCCCCNC(=O)CCCCCn1c(=O)[nH]c2ccsc2c1=O | x | 95.0 | -5.1
CC1CS(=O)(=O)N(c2ccc(S(=O)(=O)Nc3ccc(Br)cc3)cc2)C1=O (stereo unspecified) | x | x | -4.1
CCN1/C(=C\C=C2C(=O)OC(C)(C)OC2=O)Sc2ccccc21 | -82.0 | 75.5 | -25.3
COc1cc(C2C(C#N)=C(N)Oc3n[nH]c(-c4ccc5c(c4)OCO5)c32)ccc1OC(=O)c1ccco1 (stereo unspecified) | x | x | -25.0
Cc1nc2cc3ccccc3cc2c(=O)[nH]1 | 6.0 | 110.9 | -67.9
SMILES | Sa helicase inh | Sa growth inh | HCMV NEC inh
CC(=O)N1CCN(S(=O)(=O)c2cc(N3C(=O)CCS3(=O)=O)ccc2C)CC1 | x | x | -9.9
Cc1ccc(N/C(=C/C(=O)c2ccccc2)C(=O)O)cc1Br | 10.0 | 116.8 | -30.5
Cc1ccc(S(=O)(=O)/N=C2/C=C(Sc3ncn[nH]3)C(=O)c3ccccc32)cc1 | 23.0 | 2.1* | 31.8
CC(C)N(Cc1ccccc1)S(=O)(=O)c1ccc(C(=O)Nc2nnc(-c3cccs3)o2)cc1 | -7.0 | 7.3* | 5.4
COc1ccc(C(CNC(=O)c2cc(-c3ccc(Br)cc3)on2)N2CCCC2)cc1 (stereo unspecified) | x | x | -21.9
CCOC(=O)c1sc(-c2ccc(F)cc2)cc1N | -6.0 | 48.2* | -8.5
Cc1ccc(O)c(C(=O)CC(=O)c2cccs2)c1 | -8.0 | 6.4* | -4.7
O=C(O)C(O)C(O)c1nc2ccccc2s1 (stereo unspecified) | 7.0 | 87.3 | 5.2
Cc1cccc(-c2nc3c(cnn3-c3ccccc3)c(=O)n2-c2ccc(Br)cc2)c1 | x | 95.8 | 56.5*
Cc1cccc(N(Cc2nc3nc(C)cc(=O)n3[nH]2)S(C)(=O)=O)c1 | x | x | 2.9
CC1CCN(C(=O)c2c[nH]c3ccc(F)cc3c2=O)CC1 | x | x | -12.3
CCC1OC(=O)C(C)C(OC2C[C@@](C)(OC)C(O)C(C)O2)C(C)C(OC2OC(C)CC(N(C)C)C2O)[C@](C)(OC)CC(C)C(=O)C(C)C(O)[C@]1(C)O (stereo partly specified) | x | x | -4.7
Cc1ccc(S(=O)(=O)c2c(O)c3ccc(C(=O)N4CCOCC4)cc3[nH]c2=O)cc1 | 2.0 | 97.5 | -5.2
COc1ccc(-c2noc(CN(C)C(C)=O)n2)cc1OC | 15.0 | 120.3 | -12.1
Cc1ccccc1Nc1cc2ccccc2c(=O)[nH]1 | -26.0 | 86.3 | 57.9*
FC(F)(F)c1c[nH]c(=S)c(C(F)(F)F)c1 | x | 7.9* | -15.7
CCOC(=O)c1c(NC(=O)c2ccc(Br)cc2)sc(C(=O)Nc2cccc(Cl)c2)c1C | x | x | -1.4
Cc1cc(-n2nc(C)cc2C)nc(-n2nc(C)cc2C)n1 | x | x | -4.7
